Data: PubChem BioAssay AID1376 (SRMLSC, 2008)
About 530 (0.24%) of roughly 220,000 compounds were called active. The entries come from a sample that favours actives as a whole. Measured potencies and affinities stand elsewhere. Values without a mark were called inactive. Rule as the data show it: active = inhibition above about 13%; inconclusive = no clear call, values can overlap the other calls; inactive = below that.

Each compound was assayed against Bifunctional protein GlmU (Mycobacterium tuberculosis (strain ATCC 25618 / H37Rv)) (UniProt P9WMN3) (assay: inhibition of mycobacterial GlmU enzyme – biochemical, glucosamine-1-phosphate acetyltransferase (AID 1376;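 also: 0% = complete reaction with vehicle and 100% = reaction without substrate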)). Conditions: M. tuberculosis GlmU acetyltransferase enzyme assay; hits give high values;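 tested at 30 µM in the primary screen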.
Chain of Bifunctional protein GlmU (Mycobacterium tuberculosis (strain ATCC 25618 / H37Rv)) (P9WMN3 whole entry, looked up): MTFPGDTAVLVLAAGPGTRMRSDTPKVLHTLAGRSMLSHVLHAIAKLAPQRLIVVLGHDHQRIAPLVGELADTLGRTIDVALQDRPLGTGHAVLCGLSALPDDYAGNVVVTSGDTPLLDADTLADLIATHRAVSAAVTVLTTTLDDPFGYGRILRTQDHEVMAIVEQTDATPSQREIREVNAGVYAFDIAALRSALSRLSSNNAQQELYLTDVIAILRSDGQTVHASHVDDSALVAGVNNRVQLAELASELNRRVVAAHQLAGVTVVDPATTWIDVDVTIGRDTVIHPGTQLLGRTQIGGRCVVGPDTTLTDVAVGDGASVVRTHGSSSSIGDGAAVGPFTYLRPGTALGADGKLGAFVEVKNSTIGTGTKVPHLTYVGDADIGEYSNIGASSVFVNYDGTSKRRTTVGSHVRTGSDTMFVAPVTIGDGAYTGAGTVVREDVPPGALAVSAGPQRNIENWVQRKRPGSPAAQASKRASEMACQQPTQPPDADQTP
With COC(=O)N1CCN(CCc2ccccc2)CC1 the inhibition was 0.78%. Work on O=C1CCC/C(=N\NC(=O)c2ccc(CSc3cccc4cccnc34)cc2)C1 yielded an inhibition of 4.6%. Cn1cccc1/C=C1/C(=O)NC(=O)N(Cc2ccc(F)cc2)C1=O showed an inhibition of -4.26%. In the case of O=C(OCC(=O)N1CCN(C(=O)c2ccco2)CC1)c1cn(-c2ccccc2)nc1-c1ccccc1, the inhibition is reported as 9.88%. In the case of COc1cccc(C2C=C(c3ccc(Br)s3)Nc3ncnn32)c1OC (stereo unspecified), the inhibition is reported as 0.77%. With O=C1CN=C(c2ccc(Br)cc2)c2oc3ccccc3c2N1 the inhibition was 14.2% (active). O=C(Nc1cccc(Cl)c1)Nc1nnc(CSCCOc2ccc(Cl)cc2)s1 showed an inhibition of -7.81%. With CCn1c(C)nc2cc(C(=O)N/N=C/c3cccc(OC)c3O)ccc21 the inhibition was 1.22%. Nc1cc2nc3ccccc3nc2cc1N gave an inhibition of 1.38%. With O=C(CN(CC1CCCO1)C(=O)CNS(=O)(=O)c1ccc(Cl)cc1)NCC1CCCO1 (stereo unspecified) the inhibition was -2.4%. With CN(C(=O)CC(=O)Nc1ccc(Cl)c(Cl)c1)c1ccccc1 the inhibition was 0.26%. Compound CCOc1cc(/C=N/N=C2/NC(=O)C(CC(=O)O)S2)ccc1OCc1ccc(Cl)cc1 (stereo unspecified) has an inhibition of 0.64%. For O=C1/C(=C\c2ccc(-c3ccccc3Cl)o2)SC(=S)N1CC1CCCO1 (stereo unspecified), the inhibition was 7.34%. For CCS(=O)(=O)N1CCC(C(=O)N2CCN(Cc3ccccc3)CC2)CC1, the inhibition was -4.26%. For S=c1[nH]nc(-c2ccncc2)n1/N=C/C=C/c1ccco1, the inhibition was 13.6% (active). CCOc1ccccc1NC(=S)N(CCOC)C1CCN(C(C)=O)CC1 showed an inhibition of 1.9%. For COc1cc(/C=C(\C#N)c2nc3ccccc3[nH]2)cc(OC)c1O, the inhibition was 4.95%. With O=C1CCCC(O)=C1N=Nc1ccc(C(=O)O)cc1 the inhibition was 13.3% (active). O=[N+]([O-])c1cccnc1Oc1cccnc1 showed an inhibition of 6.22%. With CCn1c2ccccc2c2cc(NC(=O)CSc3nnc(-c4cccc(OC)c4)n3N)ccc21 the inhibition was 14.2% (active). Work on Cc1nn(-c2ccc(Cl)cc2)c(NC(=O)C(C)C)c(-c2ccccc2)c1=O yielded an inhibition of -2.2%. COc1ccc(Cl)cc1NC(=O)NC(C)C gave an inhibition of -2.94%. With Cc1cccc(-c2nc3c(c(SCC(=O)N(C)C)n2)CCCC3)c1 the inhibition was -3.93%. In the case of CCOC(=O)c1[nH]c(=O)[nH]c1CN(Cc1ccco1)Cc1[nH]c(=O)[nH]c1C(=O)OCC, the inhibition is reported as 2.03%. With Cc1ccc(C(=O)/C=C/Nc2ccc(S(=O)(=O)Nc3onc(C)c3C)cc2)cc1 the inhibition was 14.2% (active). O=C1CC(N2CCN(Cc3ccc(Cl)cc3)CC2)C(=O)N1CCc1ccccc1 (stereo unspecified) was tested, and the inhibition was -4.79%. CCOc1ccc(NC(=O)Cn2sc3nc(C)cc(C)c3c2=O)cc1 was tested, and the inhibition was 14.9% (active). With CC12CCC(C(=O)NCc3ccccc3)(OC1=O)C2(C)C (stereo unspecified) the inhibition was 1.44%. Compound CCOC(=O)C1=C(C)C(c2ccc(OC)cc2)NC(=O)N1 (stereo unspecified) has an inhibition of -6.08%. COc1ccc(CN2C(=O)/C(=C/c3ccc(-c4ccc(Cl)c(C(=O)O)c4)o3)SC2=S)cc1 was tested, and the inhibition was 9.33%. CC(=O)N1CC=CC1(C)C(=O)NCc1cc(F)cc(C(F)(F)F)c1 (stereo unspecified) was tested, and the inhibition was -2.53%. For CCOC(=O)/C(C#N)=C/Nc1ccccc1OC, the inhibition was 1.82%. Nc1ccccc1NC1=CC(=O)CC(c2ccccc2)C1 (stereo unspecified) was tested, and the inhibition was 2.07%. COCCCNc1nc2nonc2nc1N1CCN(C2CCCC2)CC1 was tested, and the inhibition was -4.2%. For Cc1cc(C)c2nc(SCCc3ccccc3)nc(C)c2c1, the inhibition was 6.08%. In the case of CC(C)(C)N1C(=O)c2ccccc2NC(=O)N1Cc1ccccc1, the inhibition is reported as -6.09%. Work on CCN(CC)CCC(C)OC(c1ccccc1)c1ccccc1 (stereo unspecified) yielded an inhibition of -5.59%. In the case of COc1ccc(-c2ccc(-c3noc(-c4cccc(OC)c4)n3)c(OC)n2)cc1, the inhibition is reported as 14% (active). CN(CC(=O)Nc1ccc2c(c1)OCO2)S(=O)(=O)c1ccc2c(c1)CCC(=O)N2 showed an inhibition of 2.93%. Compound CCCCCC(=O)c1c(C)[nH]c(C(=O)OCC)c1C has an inhibition of 2.82%. N=C1/C(=C\c2ccc(-c3cc(Cl)cc(Cl)c3)o2)C(=O)N=C2SC=C(c3ccccc3)N12 showed an inhibition of -7.2%. Work on N/C(=N\O)c1ccc(NC(=O)c2cccs2)cc1 yielded an inhibition of 4.24%. Work on Cc1cc(N2CCN(C(=O)c3ccco3)CC2)n2nc(C)c(-c3ccccc3)c2n1 yielded an inhibition of 3.95%. In the case of COc1ccccc1NC(=O)Cn1c(CN2CCCCC2)nc2ccccc2c1=O, the inhibition is reported as 0.52%. In the case of Cc1ccc(OCC(=O)c2c(O)c3ccccc3oc2=O)cc1C, the inhibition is reported as 0.96%. With O=C1NN(c2ccc(Cl)cc2)C(=O)/C1=C\c1ccc(-c2cccc(C(=O)O)c2)o1 the inhibition was 30.9% (active). With Cc1nn(Cc2c(F)cccc2Cl)c(C)c1NC(=O)C1CC1 the inhibition was 1.68%. O=C1CC(N(O)c2ccccc2)C(=O)N1Cc1ccccc1 (stereo unspecified) was tested, and the inhibition was 8.24%. In the case of Cc1cc(N2CCN(C(=O)c3ccco3)CC2)n2nc(-c3cccc(F)c3)cc2n1, the inhibition is reported as -0.85%. CCCNC(=O)Cn1cnc2sc(C(=O)Nc3cc(OC)c(OC)c(OC)c3)c(C)c2c1=O was tested, and the inhibition was 1.29%. COc1cc(/C=N/N2C(=O)CSC2=S)ccc1O showed an inhibition of -0.65%. Nc1nc2n(n1)C(c1ccc(F)cc1)CC(c1ccc(F)cc1)N2 (stereo unspecified) showed an inhibition of -1.02%. For Cc1ccc(-n2ncc3c(=O)n(-c4ccc(C)c(C)c4)c(C)nc32)cc1, the inhibition was 48.2% (active). CN(CCC1CCOCC1)Cc1nc(Cc2ccccc2F)no1 was tested, and the inhibition was 3.72%. For CCC(c1ccccc1)c1nnc(NC(=O)c2ccco2)s1 (stereo unspecified), the inhibition was 4.36%. Compound CCN(CC)C(=S)SC1=CCS(=O)(=O)C1 has an inhibition of -2.51%. COC(=O)c1c(NC(=O)c2nc3ccccc3s2)sc2c1CCN(C(C)=O)C2 showed an inhibition of -1.93%. For CC(C)C(OC(=O)c1ccco1)C(=O)NC1CCCCC1 (stereo unspecified), the inhibition was 1.45%. In the case of Cc1cc(C)n2nc(SCCOc3ccccc3)nc2n1, the inhibition is reported as -0.25%. Compound CC(=O)NC1=NC(=O)/C(=C/c2cc(C)n(-c3ccc(NC(C)=O)cc3)c2C)S1 has an inhibition of 3.45%. In the case of N=C1/C(=C/c2ccc(-c3cccc(C(=O)O)c3)o2)C(=O)N=C2SC=C(c3ccccc3)N12, the inhibition is reported as 53.6% (active). With CC(=O)Nc1ccc(Nc2nc(C)c([N+](=O)[O-])c(Nc3ccccc3)n2)cc1 the inhibition was 5.98%. In the case of C#CCCOC(=O)N1C2=NC(C(=O)OC)=C(C(=O)OC)[C@@H]3N(CC=C)c4ccccc4[C@]23C[C@H]1C(=O)OC, the inhibition is reported as -1.18%. For COc1cccc(/C=N/n2c(-c3ccco3)nc3ccccc3c2=O)c1, the inhibition was 12.8% (active). O=C(NC1CCN(C(=O)N2c3ccccc3Sc3ccccc32)CC1)c1ccccc1Cl was tested, and the inhibition was 2.41%. Compound CS(=O)(=O)c1nsc2nc(=O)c(/C=C3\C=Nc4ccccc43)c(N)n12 has an inhibition of 9.05%. Compound CCc1nc(-c2ccccc2)c2ccccn12 has an inhibition of 0.63%. In the case of Cc1cc(C)c(NC2=NS(=O)(=O)c3ccccc32)c(C)c1, the inhibition is reported as 0.24%. COc1ccccc1Cn1c(=S)[nH]c2cc(C(=O)NCc3cccnc3)ccc2c1=O gave an inhibition of -2.96%. O=C(O)c1cc(O)c2c(c1)C(=O)c1cccc(O)c1C2=O gave an inhibition of 0.69%. For Cc1cccc(-n2c(-c3ccco3)nc3ccccc3c2=O)n1, the inhibition was -2%. CCn1c(Cl)c(C=O)s/c1=N\S(=O)(=O)c1ccccc1 was tested, and the inhibition was 5.14%. With Cc1ccc(NC(=O)CN2C(=O)NC3(CCc4ccccc43)C2=O)cc1Cl (stereo unspecified) the inhibition was 2.43%. For O=C(O)c1cc(-c2ccc(/C=N/NC(=S)Nc3ccccc3)o2)ccc1Cl, the inhibition was 10.1%. For Cc1ccc(N/C=C/C(=O)c2cccs2)cc1C, the inhibition was -3.05%. In the case of COc1ccccc1N1C(=N)S/C(=C\c2ccc(-c3ccccc3C(=O)O)o2)C1=O, the inhibition is reported as 8.5%. CCOC(=O)c1cnc(SCC#N)nc1N showed an inhibition of 0.91%. CC(C)(C)C1CCC2(CC1)CC(=O)c1ccccc1O2 (stereo unspecified) showed an inhibition of 0.53%. For NC(=O)c1ccc(-n2nnnc2Oc2ccc(Br)cc2)cc1, the inhibition was -0.77%. For CCOc1cc(/C=N/N=C2/NC(=O)C(CC(=O)O)S2)ccc1OS(=O)(=O)c1ccc(C)cc1 (stereo unspecified), the inhibition was 13.1% (active). For CCOc1cc2c(C#N)c(N3CCCC3)nc(N)c2c(N)n1, the inhibition was 4.64%. For COc1ccc(C2(C)NC(=O)N(CC(=O)Nc3ccc(-c4nc5ccc(C)cc5s4)cc3)C2=O)cc1 (stereo unspecified), the inhibition was -4.16%. O=S1(=O)CCC(N=Cc2cc(Br)ccc2O)C1 (stereo unspecified) gave an inhibition of -0.36%. Work on CC1(c2nnc(Cc3ccccc3)o2)CC(c2ccc([N+](=O)[O-])cc2)=NO1 (stereo unspecified) yielded an inhibition of -2.83%. Compound Cc1cc(Cl)c(OCCN2C(=O)NC(C)(C)C2=O)c(Br)c1 has an inhibition of -1.37%. For Cc1ccc2c(C(=O)CN3CCN(c4ccccc4)CC3)c(C)[nH]c2c1, the inhibition was 14.3% (active). N/C(=N\S(=O)(=O)c1cc(C(F)(F)F)cc(C(F)(F)F)c1)c1ccccc1 showed an inhibition of 4.74%. In the case of Cc1cc(C)nc(NS(=O)(=O)c2ccc(NC(=O)CSc3nc(-c4ccccc4)c(C#N)c(=O)[nH]3)cc2)n1, the inhibition is reported as 13.9% (active). CN(C)C(=S)NC(C)(C)C gave an inhibition of 1.31%. CCCSC1=N/C(=C\c2ccc([N+](=O)[O-])o2)C(=O)S1 was tested, and the inhibition was 21.6% (active). For Clc1ccc(N=c2ssnc2Cl)cc1, the inhibition was 19.9% (active). O=c1ccnc2n1COCS2 was tested, and the inhibition was -2.85%. Work on Cc1ccc(-c2nc3ccccc3s2)cc1NC(=S)NC(=O)/C=C/c1ccco1 yielded an inhibition of 3.24%. With CCc1ccc(CN(C)CCc2ccccn2)cc1 the inhibition was 1.82%. Work on Nc1nonc1C(=O)N/N=C/c1ccc(-c2ccc(Cl)c(C(=O)O)c2)o1 yielded an inhibition of 5.31%. In the case of COc1cc(CNCCN(C)C)c(Br)cc1OCC(=O)NCc1ccccc1, the inhibition is reported as -1.96%.
